About 79,000 compounds went through this panel and 15% of them were active in at least one assay; those are over-represented in the sample as a whole. Values without a mark were called inactive. The source made the active and inactive calls. No stated cut-off is given here; in the data, active means growth inhibition above about 70%; inactive means the rest.
Assay: NCI Yeast Anticancer Drug Screen. Data for the sgs1 mgt1 strain (AID 161);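 further: 0% = growth of cultures given vehicle only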
Settings: S. cerevisiae sgs1 mgt1 strain, at 50.0 µM, hits give high values
Outline: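 Compounds are added to genetically altered yeast, and growth is compared with cultures given vehicle alone to give percent inhibition.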

Compound | growth inhibition
O=Nc1c(O)ccc2ccccc12.[Fe].[Na+] | 98.5% (active)
CC(C)Cc1ncc(CC(C)C)n(O)c1=O | 91% (active)
COc1ccc2c(c1)CCc1c-2ccc(C)c1CCC(=O)O | 63.9%
COc1ccc(/C=C(\C#N)c2ccccc2)cc1OC | 88.5% (active)
CCC(=O)OCC(=O)c1ccc(-c2ccccc2)cc1 | 3%
C=C1CC(c2ccc(OCCCN3C(=O)c4ccccc4C3=O)c(OC)c2)OC1=O (stereo not drawn) | 91% (active)
N[C@H](C(=O)O)[C@@H]1CC(Cl)=NO1 | 84.5% (active)
Cc1ccc2c(c1)[n+]([O-])c(N)c(C#N)[n+]2[O-] | 36.3%
Cc1cc(O)c2c(c1)C(=O)c1c(c(O)cc(O)c1-c1c(O)cc(O)c3c1C(=O)c1cc(C)cc(O)c1C3=O)C2=O | 69.8%
CC(=O)c1csc2c1C(=O)c1scc(C(C)=O)c1C2=O | 90.3% (active)
CCC(CCCN(CC)CCc1ccccc1)OC(=O)c1cc(OC)c(OC)c(OC)c1 (stereo not drawn) | 37.8%
COC(CCC[N+](C)(C)C)CC[N+](C)(C)C (stereo not drawn) | 97.8% (active)
CCC(=O)c1ccc2ccc3ccccc3c2c1 | 65.2%
CN(C)c1nc(N(C)C)oc(=[N+](C)C)n1 | 7.8%
COc1ccc(Cc2ccc(N)cc2)cc1 | 89.5% (active)
CN(C)CC(CN(C)C)C(=O)c1ccc(Oc2ccccc2)cc1 | 99.4% (active)
C1C2OC2C2C1C1CC2C2OC12 (stereo not drawn) | -2.55%
Nc1ccc2c(c1)[nH]c(=O)c1cccc(Cl)c12 | 61.2%

From PubChem BioAssay (NCI)
